This is part of a sample that, as a whole, favours compounds with a hit. Of some 83,000 tested, about 20% had one in any assay.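 For each line, cells grew in 96-well plates with the test compound present at a single concentration for 48 hours.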 Values without a mark were called inactive. Active and inactive are the calls of the source. Rule for the calls: active = growth percent below 10; inactive = the rest.

What all share (experiment): NCI-60 one-dose screen, 48 h (100 = growth as untreated, 0 = no growth, -100 = all killed)
One test deals with HOP-92 NSCLC. To be noted: 10 µM unless noted.
Another test concerns HT29 colon. Conditions: 10 µM unless noted.
Another test relates to SNB-75 CNS. Conditions: 10 µM unless noted.
In the next test the test system is PC-3 prostate. Conditions: 10 µM unless noted.
The next test concerns SK-MEL-5 melanoma. Conditions: 10 µM unless noted.
The subject of another test is SK-MEL-28 melanoma. Conditions: 10 µM unless noted.
Another test concerns CAKI-1 renal. Conditions: 10 µM unless noted.
In the next test the test system is SR leukemia. Conditions: 10 µM.
In a further test the test system is OVCAR-5 ovarian. Conditions: 10 µM unless noted.
The subject of a further test is IGROV1 ovarian. Conditions: 10 µM.
A further test has as its system OVCAR-3 ovarian. To be noted: 10 µM unless noted.
A further test deals with HS 578T breast. Conditions: 10 µM unless noted.
The next test relates to MCF7 breast. To be noted: 10 µM unless noted.
In another test the test system is NCI-H522 lung. Conditions: 10 µM unless noted.
Another test has as its system A549/ATCC NSCLC. Conditions: 10 µM unless noted.
The test system of the next test is COLO 205 colon. Conditions: 10 µM.
A further test concerns EKVX NSCLC. To be noted: 10 µM unless noted.
The test system of the next test is CCRF-CEM leukemia. Conditions: 10 µM unless noted.
The test system of the next test is RPMI-8226 leukemia. Conditions: 10 µM unless noted.

For the compound `O=C(/C=C/c1ccccc1)N[C@@H](CO)Cc1cnc[nH]1`, the growth with HOP-92 NSCLC is 100%; with HT29 colon, 105%; in the test on SNB-75 CNS, 94.3%; in the test on PC-3 prostate, 97.9%; in the test with SK-MEL-5 melanoma, 103%; with SK-MEL-28 melanoma, 99.4%. In addition, the growth in the test on CAKI-1 renal was 100%; with SR leukemia, 93.6%; in the test with OVCAR-5 ovarian, 98.3%; in the test with IGROV1 ovarian, 92.9%; in the test on OVCAR-3 ovarian, 112%; with HS 578T breast, 116%. Besides, the growth with MCF7 breast was 98.7%.
Take `O=C(NCCNC(=O)c1ccc([As](O)O)cc1)c1ccc([As](O)O)cc1`: the growth was 103% in the test with NCI-H522 lung; 109% in the test with A549/ATCC NSCLC; 100% in the test with COLO 205 colon; 112% in the test on HT29 colon; 87.5% in the test on SNB-75 CNS; 94.6% in the test on PC-3 prostate. Besides, the growth in the test on SK-MEL-5 melanoma is 95.6%; in the test with SK-MEL-28 melanoma, 111%; in the test with EKVX NSCLC it was 103%; in the test with CAKI-1 renal, 98.3%; with CCRF-CEM leukemia, 105%; with SR leukemia, 101%. Moreover, the growth in the test with RPMI-8226 leukemia was 114%; with OVCAR-5 ovarian, 114%; in the test on IGROV1 ovarian it was 110%; in the test on OVCAR-3 ovarian, 104%; in the test with HS 578T breast, 91.7%; in the test on MCF7 breast, 99.7%.
On to `CC(CC(C#N)(c1ccccc1)c1ccccc1)N1CCOCC1` (stereo unspecified), for which the growth in the test on HOP-92 NSCLC is 83.5%; in the test on A549/ATCC NSCLC, 95.6%; in the test with COLO 205 colon it was 101%; in the test on HT29 colon, 106%; in the test with SNB-75 CNS it was 104%; in the test with PC-3 prostate it was 90.4%. In addition, the growth was 102% in the test with SK-MEL-5 melanoma; 123% in the test with SK-MEL-28 melanoma; 92.9% with CAKI-1 renal; 99.5% in the test on CCRF-CEM leukemia; 84.3% in the test with SR leukemia; 103% in the test with RPMI-8226 leukemia. The growth with OVCAR-5 ovarian is 89.5%; in the test on IGROV1 ovarian, 102%; with OVCAR-3 ovarian it was 105%; in the test on HS 578T breast, 111%.
Regarding `O=C(CCl)NCNC(=O)CCl`, the growth in the test on HOP-92 NSCLC is 99.5%; in the test with A549/ATCC NSCLC, 93.2%; with COLO 205 colon, 109%; with HT29 colon it was 105%; in the test with SNB-75 CNS, 85.9%; with PC-3 prostate, 86.4%. The growth is 92.7% with SK-MEL-5 melanoma; 93.7% in the test on SK-MEL-28 melanoma; 56.8% in the test on CAKI-1 renal; 80.2% in the test with SR leukemia; 83% in the test on RPMI-8226 leukemia; 115% with OVCAR-5 ovarian. In addition, the growth was 105% with OVCAR-3 ovarian, 96.8% in the test with HS 578T breast and 85.1% with MCF7 breast.
With `N#C[Se]CCCNS(=O)(=O)C1CC2C=CC1C2` (stereo unspecified), the growth is -73.1% (active) with HOP-92 NSCLC; -34.1% (active) in the test on A549/ATCC NSCLC; -39% (active) in the test with COLO 205 colon; 1.16% (active) with HT29 colon; -19.2% (active) with PC-3 prostate; -70.8% (active) in the test on SK-MEL-5 melanoma. Moreover, the growth in the test with EKVX NSCLC is -96% (active); in the test on CAKI-1 renal, -99.1% (active); in the test on CCRF-CEM leukemia, 17.4%; in the test with SR leukemia, 7.66% (active); in the test on RPMI-8226 leukemia, -29.5% (active); in the test with OVCAR-5 ovarian, 4.98% (active). For the same compound, the growth in the test on IGROV1 ovarian was -52.5% (active); with HS 578T breast it was -25.9% (active); in the test on MCF7 breast it was 2.16% (active).
Take `COc1cccc2c1C(=O)c1c(O)c3c(c(O)c1C2=O)CC(O)(/C(C)=N/NC(=O)CCC(=O)N/N=C(\C)C1(O)Cc2c(O)c4c(c(O)c2C(OC2CC(N)C(O)C(C)O2)C1)C(=O)c1c(OC)cccc1C4=O)CC3OC1CC(N)C(O)C(C)O1` (stereo unspecified): the growth was -40.3% [5 µM] (active) in the test on HOP-92 NSCLC; -47% [5 µM] (active) in the test with NCI-H522 lung; -30% [5 µM] (active) with A549/ATCC NSCLC; -79% [5 µM] (active) in the test with HT29 colon; -53.2% [5 µM] (active) in the test with SNB-75 CNS; -19.3% [5 µM] (active) with PC-3 prostate. The growth in the test with SK-MEL-5 melanoma is -100% [5 µM] (active); in the test with SK-MEL-28 melanoma it was -56.3% [5 µM] (active); in the test on EKVX NSCLC it was -19.4% [5 µM] (active); in the test with CAKI-1 renal, -44.3% [5 µM] (active); in the test on RPMI-8226 leukemia, -38% [5 µM] (active); in the test with OVCAR-5 ovarian, -15.4% [5 µM] (active). The figures for the growth with OVCAR-3 ovarian and with MCF7 breast were -47.3% [5 µM] (active) and 2.38% [5 µM] (active), respectively.
Turning to `S=P(Nc1ccccc1)(Nc1ccccc1)c1ccccc1`, the growth with HOP-92 NSCLC was 84.1%; in the test with A549/ATCC NSCLC it was 91.8%; in the test with HT29 colon, 104%; with SNB-75 CNS, 96.7%; in the test with PC-3 prostate it was 85.9%; with SK-MEL-5 melanoma, 92.1%. Also, the growth with SK-MEL-28 melanoma is 119%; with EKVX NSCLC it was 90%; in the test on CAKI-1 renal it was 71.4%; in the test on CCRF-CEM leukemia, 95.3%; in the test on RPMI-8226 leukemia, 82.5%; in the test on IGROV1 ovarian, 101%. Moreover, the growth is 103% in the test on OVCAR-3 ovarian and 109% with MCF7 breast.
On to `CCOCC1(CCc2ccccc2)C(=O)NC(=S)NC1=O`, for which the growth is 101% in the test on HOP-92 NSCLC; 97.8% in the test on A549/ATCC NSCLC; 109% in the test with COLO 205 colon; 108% with HT29 colon; 100% with SNB-75 CNS; 104% with PC-3 prostate. In addition, the growth is 116% in the test on EKVX NSCLC; 99.9% in the test on CAKI-1 renal; 100% with CCRF-CEM leukemia; 92.7% in the test with SR leukemia; 104% with RPMI-8226 leukemia; 107% with IGROV1 ovarian. Moreover, the figures for the growth in the test on OVCAR-3 ovarian, in the test with HS 578T breast and with MCF7 breast were 117%, 106% and 103%, respectively.
On to `O=c1cc[nH]c(=O)o1`, for which the growth with HOP-92 NSCLC was 118%; in the test with COLO 205 colon it was 104%; in the test on HT29 colon it was 95.9%; with PC-3 prostate, 98%; in the test on SK-MEL-5 melanoma it was 105%; with SK-MEL-28 melanoma, 111%. Moreover, the growth is 102% in the test with CAKI-1 renal; 94.7% in the test with SR leukemia; 93.1% with RPMI-8226 leukemia; 109% in the test on OVCAR-5 ovarian; 104% in the test with IGROV1 ovarian; 107% in the test on OVCAR-3 ovarian. For the same compound, the results for the growth in the test on HS 578T breast and with MCF7 breast were 120% and 96.9%, respectively.
With `CC(C)N=C(NC(C)C)N1CC1`, the growth was 98.2% in the test on NCI-H522 lung; 101% in the test with A549/ATCC NSCLC; 113% in the test with COLO 205 colon; 111% in the test with HT29 colon; 95.4% with SNB-75 CNS; 112% with PC-3 prostate. Further, the growth was 113% in the test on SK-MEL-5 melanoma; 102% in the test with EKVX NSCLC; 99.3% in the test on CAKI-1 renal; 116% in the test on CCRF-CEM leukemia; 122% with SR leukemia; 121% in the test with RPMI-8226 leukemia. Also, the growth is 106% in the test with OVCAR-5 ovarian; 123% in the test on IGROV1 ovarian; 109% in the test on OVCAR-3 ovarian; 107% in the test on HS 578T breast; 102% in the test on MCF7 breast.

Source of the values: PubChem BioAssay (NCI).
